Experimental data from ChEMBL document CHEMBL3433997, “St. Jude Leishmania screening dataset” (2016).

The compounds below were run against Solute carrier family 2, facilitated glucose transporter member 1 (Homo sapiens) (UniProt P11166) (assay: ST_JUDE_LEISH: Cytotoxicity at 2uM final concentration against transgenic Leishmania Mexicana promastigotes LmGLUT1 that are glucose transport deficient and complemented with the human glucose transporter GLUT1. Activity is measured by DNA content using SYBR green in vitro).
Solute carrier family 2, facilitated glucose transporter member 1 (Homo sapiens), sequence (P11166 whole entry): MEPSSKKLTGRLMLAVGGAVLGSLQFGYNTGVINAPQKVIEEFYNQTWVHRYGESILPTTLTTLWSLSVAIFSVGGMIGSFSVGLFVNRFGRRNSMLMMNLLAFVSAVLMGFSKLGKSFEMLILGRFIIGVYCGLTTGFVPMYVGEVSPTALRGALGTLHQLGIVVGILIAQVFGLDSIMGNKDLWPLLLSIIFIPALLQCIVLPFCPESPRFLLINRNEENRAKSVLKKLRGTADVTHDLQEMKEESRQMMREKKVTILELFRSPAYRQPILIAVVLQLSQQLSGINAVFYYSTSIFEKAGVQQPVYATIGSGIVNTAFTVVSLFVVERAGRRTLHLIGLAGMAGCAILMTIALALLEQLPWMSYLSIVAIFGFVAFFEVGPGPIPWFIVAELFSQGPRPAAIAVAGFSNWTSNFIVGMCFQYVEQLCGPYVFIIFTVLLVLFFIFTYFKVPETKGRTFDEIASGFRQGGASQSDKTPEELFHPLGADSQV
Type: functional
With `O=C(Nc1cccc(C(F)(F)F)c1)Nc1ccc(F)c([N+](=O)[O-])c1` the inhibition was 2.84%. `COc1cc(Cc2cnc(N)nc2N)cc(OCCCCC#N)c1OC` gave an inhibition of 2.09%. Compound `CCCc1cc(Cc2cnc(N)nc2N)cc(CCC)c1O` has an inhibition of 2.06%. For `CN(C)C(=O)c1cccc(COc2ccc(N3C(N)=NC(N)=NC3(C)C)cc2Cl)c1`, the inhibition was 1.73%. `CC(=NNc1nc2ccccc2s1)c1ccccn1` was tested, and the inhibition was 7.41%. Compound `CCN(CC)CCNc1ccnc2[nH]c3ccc(C)cc3c12` has an inhibition of 0.06%. In the case of `CCc1c[nH]c2c(N3CCCCS3(=O)=O)cc(C(=O)N[C@@H](Cc3ccccc3)[C@H](O)CNCc3cccc(OC)c3)cc12`, the inhibition is reported as 0.82%. For `CN1C(=O)C(=NN=C(S)N2CCOCC2)c2ccccc21`, the inhibition was 23.4%. Work on `c1ccc2sc(-c3csc(Nc4ccncc4)n3)nc2c1` yielded an inhibition of -1.14%.

These compounds were tested against Hexose transporter 1 (Plasmodium falciparum) (UniProt O97467) (assay: ST_JUDE_LEISH: Cytotoxicity at 2uM final concentration against transgenic Leishmania Mexicana promastigotes LmPfHT that are glucose transport deficient and complemented with the Plasmodium falciparum hexose transporter. Activity is measured by DNA content using SYBR green in vitro).
Type: functional
In the case of `Fc1ccc2[nH]c(-c3ccc(-c4ccc(CNCCN5CCNCC5)cc4)s3)nc2c1`, the inhibition is reported as 1.98%. For `O=C(Nc1ccc(-c2ccc(CN3CCNCC3)cc2)cc1)c1cccc(Cl)c1`, the inhibition was 104%. `CN(C)CCCc1cc2c(cc1Cl)CCN2C(=O)Nc1ccc(-c2ccncc2)c2ccccc12` gave an inhibition of -1.62%. `N=c1c2nc(-c3c(F)cccc3Cl)[nH]c(=O)c2[nH]c(=O)n1-c1ccccc1` showed an inhibition of 11.5%. In the case of `CN(C)C=Nc1ccc(OCCCCCCOc2ccc(N=CN(C)C)cc2)cc1`, the inhibition is reported as 3.26%. `CCC(Cc1cnc2nc(N)nc(N)c2n1)c1ccc(C(=O)N[C@@H](CCC(=O)O)C(=O)O)cc1` (stereo partly drawn) showed an inhibition of 22.1%. Work on `N#Cc1ccc(-c2ccc(C(=O)NCCCCN3CCC(c4nc5ccccc5[nH]4)CC3)cc2)cc1` yielded an inhibition of 2.21%. `CCOC(=O)CNCC(=O)c1ccc(OCc2ccccc2)cc1` showed an inhibition of 0.64%. For `COc1cccc(NC(=O)c2cc(Br)cc(N3CCN(c4ccncc4)CC3)c2)c1`, the inhibition was 2.07%. `Cc1cc(C)c2oc(-c3cccc(NC(=O)c4ccc([N+](=O)[O-])o4)c3C)nc2c1` showed an inhibition of 10.4%. For `CS(=O)(=O)CCNCc1nc(-c2ccc3ncnc(Nc4ccc(OCc5ccccc5)c(Cl)c4)c3c2)cs1`, the inhibition was 3.42%. In the case of `Cc1cccc2nc(-c3ccc(-c4cccc(CNCCN5CCNCC5)c4)cc3)[nH]c12`, the inhibition is reported as 8.32%. `Cc1c(C(=O)Nc2cc(Sc3ccc(F)cc3)cc([N+](=O)[O-])c2)sc2ncn(Cc3ccccc3F)c(=O)c12` gave an inhibition of 9.11%. With `COc1ccc2ccc(F)c(CCN3CCC(NCc4cc5c(cn4)OCCO5)CC3)c2n1` the inhibition was 14%. Work on `O=C(N[C@@H](Cc1ccccc1)C(=O)NC1CCCc2ccccc21)c1ccc(O)c(-c2cccc(C(F)(F)F)c2)c1` (stereo partly drawn) yielded an inhibition of -1.1%. Compound `CC(=O)Nc1ncc(C(=O)Nc2cccc(-c3cccc(-c4nc5ccccc5[nH]4)c3)c2)s1` has an inhibition of 1.44%. For `CN(CCO)Cc1cccc(-c2ccc(NC(=O)c3cccc(C#N)c3)cc2)c1`, the inhibition was 0.52%. In the case of `CCc1cc2c(N)nc(N)nc2nc1-c1ccccc1`, the inhibition is reported as 3.93%. Work on `C[C@@H](CC1CCCCC1)OC(=O)N[C@H]1CCN(C#N)C1` yielded an inhibition of 8.07%. With `O=C(Cc1c[nH]cn1)Nc1cccc(-c2cccc(-c3nc4cc(F)ccc4[nH]3)c2)c1` the inhibition was -0.43%. `N=C1NC(c2ccccc2)(c2ccccc2)C(=O)N1C1CCCCC1` gave an inhibition of 3.28%. Work on `Nc1cc(-c2cccc(Cl)c2)nn1-c1ccnc2cc(Cl)ccc12` yielded an inhibition of -0.13%. `Cc1cc(N[C@@H](Cc2ccccc2)C(=O)Nc2ccccc2)nc(Nc2ccccc2)n1` showed an inhibition of 5.91%. For `O=C(Nc1ccc2oc(-c3ccc(Cl)cc3Cl)nc2c1)c1ccc([N+](=O)[O-])o1`, the inhibition was 54.3%. Compound `CN(C)C(=S)N/N=C1/C(=O)Nc2ccc(OC(F)(F)F)cc21` has an inhibition of 1.64%. In the case of `COc1ccc(CN2CCCC(N3CC4(OC3=O)c3ccccc3-c3ccccc34)C2)c(O)c1` (stereo not drawn), the inhibition is reported as 4.69%. Work on `COc1ccc(NC(=O)c2ccc(NC(=O)c3ccc(Cl)cc3)cc2)cc1N1CCN(C)CC1` yielded an inhibition of 4.66%. Work on `Cc1cccc2nc(-c3ccc(-c4cccc(CN5CC(C)OC(C)C5)c4)s3)[nH]c12` (stereo not drawn) yielded an inhibition of 6.31%. In the case of `O=C(/C=C/c1cccc(OC(F)(F)F)c1)NCCCCCN1CCC(c2c[nH]c3ccccc23)CC1`, the inhibition is reported as 0.75%. For `O=C(NCc1cccc(C(F)(F)F)c1)[C@@H]1CCCN1C(=O)c1ccc(O)c(-c2ccc(Cl)c(Cl)c2)c1`, the inhibition was -0.25%. Compound `COc1cccc(-c2cc(C(=O)NC3CCC(N4CCC(c5ccccc5C)CC4)CC3)[nH]n2)c1` (stereo not drawn) has an inhibition of 14.6%. `O=C(Nc1cccc(C(F)(F)F)c1)Nc1ccc(F)c([N+](=O)[O-])c1` gave an inhibition of 3.09%. For `COc1cc(Cc2cnc(N)nc2N)cc(OCCCCC#N)c1OC`, the inhibition was 1.74%. For `CCCc1cc(Cc2cnc(N)nc2N)cc(CCC)c1O`, the inhibition was 1.83%.
